Test results as given in PubChem BioAssay (Tox21).
Where “and” joins values, the source holds several entries; their conditions need not be identical. Equal entries are not always repeated. Records with an inconclusive call do not appear. A call without a number means that no potency is given here. More than one record can exist for a structure, and the calls need not agree. Calls of active or inactive are those of the source. Calls follow the shape of the dose curve; as a rule, active = well fitted cell-killing curve with a large enough effect in the repeat runs; inconclusive = weak or mixed curves, or effect the other way; inactive = flat fitted curve, though single readings scatter.

Assay: qHTS assay to identify small molecule that activate the aryl hydrocarbon receptor (AhR) signaling pathway - cell viability counter screen (AID 743086); also: nearly all actives have a fitted effect of over 45% in size
Conditions: HepG2-AhR-luc viability, CellTiter-Fluor, 24 h; series mostly up to 70.3 µM
Outline: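 Cytotoxicity counter screen: CellTiter-Fluor signal (30 min, 37 C) in 4000 HepG2 cells/well carrying the DRE-luciferase reporter, following 24 h compound exposure at 37 C.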
Potency is read from the fitted curve at half-maximal effect.

For `CC(C)(S)C(=O)N[C@@H](CS)C(=O)O`, which Potency is on record?
The Potency was “inactive”.

For `C[S+](C)CCC(N)C(=O)O` (stereo unspecified), which Potency is on record?
Its Potency is “inactive”.

Which Potency does the source give for `CC(C)(C)c1ccc2c(S(=O)(=O)O)c(C(C)(C)C)ccc2c1` here?
The Potency was “inactive”.

Which Potency does the source give for `CC(=O)NC[C@H]1CN(c2ccc(N3CCOCC3)c(F)c2)C(=O)O1` here?
Its Potency is “inactive”.

For `CC(=O)O[C@H]1C[C@@H]2CC[C@@H]3[C@H](CC[C@@]4(C)[C@H]3C[C@H]([N+]3(C)CCCCC3)[C@@H]4OC(C)=O)[C@@]2(C)C[C@@H]1[N+]1(C)CCCCC1`, which Potency is on record?
The Potency was “inactive”.

Which Potency does the source give for `N#Cc1c(N(CC(=O)O)CC(=O)O)sc(C(=O)O)c1CC(=O)O` here?
The Potency was “inactive”.

Which Potency does the source give for `CC[C@H]1OC(=O)C[C@@H](O)[C@H](C)[C@@H](O[C@@H]2O[C@H](C)[C@@H](O[C@H]3C[C@@](C)(O)[C@@H](O)[C@H](C)O3)[C@H](N(C)C)[C@H]2O)[C@@H](CC=O)C[C@@H](C)C(=O)/C=C/C(C)=C/[C@@H]1CO[C@@H]1O[C@H](C)[C@@H](O)[C@@H](OC)[C@H]1OC` here?
The Potency was “inactive”.

With `COC1=C(OC)C(=O)C(C/C=C(\C)CC/C=C(\C)CC/C=C(\C)CC/C=C(\C)CC/C=C(\C)CC/C=C(\C)CC/C=C(\C)CC/C=C(\C)CC/C=C(\C)CCC=C(C)C)=C(C)C1=O` as the compound, how does the Potency read?
The Potency was “inactive”.

With `CCC[C@@H]1C[C@@H](C(=O)N[C@@H]([C@H]2O[C@H](SC)[C@H](OP(=O)(O)O)[C@@H](O)[C@H]2O)[C@H](C)Cl)N(C)C1` as the compound, how does the Potency read?
Its Potency is “inactive”.

Which Potency does the source give for `CC1=C(/C=C/C(C)=C/C=C/C(C)=C/C=C/C=C(C)/C=C/C=C(C)/C=C/C2=C(C)CCCC2(C)C)C(C)(C)CCC1` here?
Its Potency is “inactive”.

Which Potency does the source give for `C[N+](C)(C)CCOP(=O)(O)OP(=O)([O-])OC[C@H]1O[C@@H](n2ccc(N)nc2=O)[C@H](O)[C@@H]1O` here?
The Potency was “inactive”.

With `NC(=O)C1c2ccccc2CCc2ccccc21` as the compound, how does the Potency read?
The Potency was “inactive”.

With `CO/N=C(\C(=O)N[C@@H]1C(=O)N2C(C(=O)[O-])=C(C[n+]3ccc(N)n3CCO)CS[C@H]12)c1csc(N)n1` as the compound, how does the Potency read?
Its Potency is “inactive”.

For `CC(=O)OCC1=C(C(=O)O)N2C(=O)[C@@H](NC(=O)Cc3ccccc3)[C@H]2SC1`, which Potency is on record?
The Potency was “inactive”.

Which Potency does the source give for `CS(=O)(=O)c1ccc([C@@H](O)[C@@H](COC(=O)CN)NC(=O)C(Cl)Cl)cc1` here?
The Potency was “inactive”.

Which Potency does the source give for `Cc1cccc(C)c1NC(=O)C1CCCCN1C` (stereo unspecified) here?
The Potency was “inactive”.

With `CC(=NCc1ccccc1)c1ccccc1O` as the compound, how does the Potency read?
The Potency was “inactive”.

For `CSCC[C@H](NC(=O)[C@H](Cc1ccc(OS(=O)(=O)O)cc1)NC(=O)[C@@H](N)CC(=O)O)C(=O)NCC(=O)N[C@@H](Cc1c[nH]c2ccccc12)C(=O)N[C@@H](CCSC)C(=O)N[C@@H](CC(=O)O)C(=O)N[C@@H](Cc1ccccc1)C(N)=O`, which Potency is on record?
The Potency was “inactive”.

For `O=C[C@H](O)[C@@H](O)[C@@H](O)[C@H](O)CO`, which Potency is on record?
Its Potency is “inactive”.

Which Potency does the source give for `COC(=O)[C@H]1[C@H]2C[C@H]3c4[nH]c5ccccc5c4CCN3C[C@H]2CC[C@@H]1O` here?
Its Potency is “inactive”.

For `CCOC(=O)[C@H](CCc1ccccc1)N[C@@H](C)C(=O)N1[C@H](C(=O)O)C[C@H]2CCCC[C@@H]21`, which Potency is on record?
Its Potency is “inactive”.

Which Potency does the source give for `CC(C)CCC[C@@H](C)[C@H]1CC[C@H]2[C@@H]3CC=C4C[C@@H](O)CC[C@]4(C)[C@H]3CC[C@]12C` here?
Its Potency is “inactive”.

For `C=CC[N@@+]12CC[C@@]34c5ccccc5N5/C=C6/[C@H]7C[C@H]8[C@@]9(CC[N@@+]8(CC=C)C/C7=C/CO)c7ccccc7N(/C=C(/[C@@H](C[C@@H]31)/C(=C\CO)C2)[C@H]54)[C@@H]69`, which Potency is on record?
The Potency was “inactive”.

Which Potency does the source give for `CC(=O)Oc1cc(C(F)(F)F)ccc1C(=O)O` here?
Its Potency is “inactive”.

With `O=c1[nH]c(=O)n([C@H]2C[C@H](O)[C@@H](CO)O2)cc1/C=C/Br` as the compound, how does the Potency read?
The Potency was “inactive”.

With `CC(C)=CCC/C(C)=C/CC/C(C)=C/CC/C=C(\C)CC/C=C(\C)CCC=C(C)C` as the compound, how does the Potency read?
The Potency was “inactive”.

For `Cc1cc(-c2ccc(N=Nc3ccc4c(S(=O)(=O)O)cc(S(=O)(=O)O)c(N)c4c3O)c(C)c2)ccc1N=Nc1ccc2c(S(=O)(=O)O)cc(S(=O)(=O)O)c(N)c2c1O`, which Potency is on record?
The Potency was “inactive and 29.8 µM (active)”.

Which Potency does the source give for `O=C1CCC(c2ccc(-n3ccnc3)cc2)=NN1` here?
The Potency was “inactive”.

For `C=CC1=C(C(=O)O)N2C(=O)[C@@H](NC(=O)/C(=N\O)c3csc(N)n3)[C@H]2SC1` (stereo in doubt), which Potency is on record?
Its Potency is “inactive”.

With `CCCCC[C@H](O)/C=C/[C@@H]1[C@@H](C/C=C\CCCC(=O)O)[C@@H](O)C[C@H]1O` as the compound, how does the Potency read?
The Potency was “inactive”.

With `COc1ccc(/C=N/NC(=O)c2ccncc2)c(C(=O)O)c1OC` as the compound, how does the Potency read?
Its Potency is “inactive”.

For `O=P(O)(O)OP(=O)(O)OP(=O)(O)O`, which Potency is on record?
The Potency was “inactive”.

Which Potency does the source give for `C[S+](CC[C@H](N)C(=O)O)C[C@H]1O[C@@H](n2cnc3c(N)ncnc32)[C@H](O)[C@@H]1O` (stereo partly specified) here?
The Potency was “inactive”.

Which Potency does the source give for `CCN(CC)CCOC[C@H]1O[C@@H](O)[C@H](OCCN(CC)CC)[C@@H](O)[C@@H]1O` here?
Its Potency is “inactive”.

Which Potency does the source give for `CC(C)C[C@H](NC(=O)[C@@H](COC(C)(C)C)NC(=O)[C@H](Cc1ccc(O)cc1)NC(=O)[C@H](CO)NC(=O)[C@H](Cc1c[nH]c2ccccc12)NC(=O)[C@H](Cc1cnc[nH]1)NC(=O)[C@@H]1CCC(=O)N1)C(=O)N[C@@H](CCCN=C(N)N)C(=O)N1CCC[C@H]1C(=O)NNC(N)=O` here?
Its Potency is “inactive”.

With `CC/C(=C(/CC)c1ccc(OP(=O)(O)O)cc1)c1ccc(OP(=O)(O)O)cc1` as the compound, how does the Potency read?
Its Potency is “inactive”.
